The whole screen tested about 5,500 compounds, of which about 2,000 (36%) were called active. Another 18% or so got no clear call; they are omitted. No stated cut-off is given here; in the data, active means normalized growth mostly below about 0.91 (no sharp cut-off); inconclusive means no clear call, values can overlap the other calls; inactive means mostly above about 0.92. The list shows a part of the results.
Experiment: chemical genetic growth profiling, strain panel (AID 1159580);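 further: tested at 20 µM; growth read once vehicle control cultures reached saturation at 30 °C; 1 = growth at the plate median or of vehicle wells; lower values mean less growth of the strain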
Settings: growth OD

Measured: normalized growth

CSc1nc(N)nc(C(C)(C)C)n1
inactive: S. cerevisiae deletion strains, locus YAL013W, strain DEP1, active compounds read low 1.01 | S. cerevisiae deletion strains, locus YBR229C, strain ROT2, active compounds read low 1 | S. cerevisiae deletion strains, locus YCL061C, strain MRC1, active compounds read low 0.993 | S. cerevisiae deletion strains, locus YDL101C, strain DUN1, active compounds read low 0.976 | S. cerevisiae deletion strains, locus YDL134C, strain PPH21, active compounds read low 1.01 | S. cerevisiae deletion strains, locus YDR150W, strain NUM1, active compounds read low 0.978 | S. cerevisiae deletion strains, locus YEL061C, strain CIN8, active compounds read low 1.02 | S. cerevisiae deletion strains, locus YGR078C, strain PAC10, active compounds read low 1.01 | S. cerevisiae deletion strains, locus YHR030C, strain SLT2, active compounds read low 0.974 | S. cerevisiae deletion strains, locus YHR087W, strain rtc3, active compounds read low 1 | S. cerevisiae deletion strains, locus YJL187C, strain SWE1, active compounds read low 1.02 | S. cerevisiae deletion strains, locus YJR043C, strain POL32, active compounds read low 1.01 | S. cerevisiae deletion strains, locus YJR075W, strain HOC1, active compounds read low 0.978 | S. cerevisiae deletion strains, locus YLR039C, strain RIC1, active compounds read low 1.01 | S. cerevisiae deletion strains, locus YLR058C, strain SHM2 (second series), active compounds read low 1.02 | S. cerevisiae deletion strains, locus YLR085C, strain ARP6, active compounds read low 1.03 | S. cerevisiae deletion strains, locus YLR262C, strain YPT6, active compounds read low 1.01 | S. cerevisiae deletion strains, locus YML094W, strain GIM5, active compounds read low 0.981 | S. cerevisiae deletion strains, locus YMR219W, strain ESC1, active compounds read low 1.02 | S. cerevisiae deletion strains, locus YMR263W, strain SAP30, active compounds read low 0.991 | S. cerevisiae deletion strains, locus YNL128W, strain TEP1, active compounds read low 1.02 | S. cerevisiae deletion strains, locus YNL153C, strain GIM3, active compounds read low 0.982 | S. cerevisiae deletion strains, locus YNL298W, strain CLA4 (second series), active compounds read low 1.03 | S. cerevisiae deletion strains, locus YNL322C, strain KRE1, active compounds read low 1 | S. cerevisiae deletion strains, locus YNR030W, strain Alg12, active compounds read low 1 | S. cerevisiae deletion strains, locus YOL006C, strain TOP1, active compounds read low 0.968 | S. cerevisiae deletion strains, locus YPL055C, strain LGE1, active compounds read low 0.989 | S. cerevisiae deletion strains, locus YPL241C, strain CIN2, active compounds read low 1.11 | S. cerevisiae deletion strains, locus YPR135W, strain CTF4, active compounds read low 0.951 | S. cerevisiae strains, strain wild type, active compounds read low 1.02
